# Data published in the supplement of paper PMC8728848.
# The sample as a whole holds a higher share of the strongest signals than the screen did.
# Assays:
# Assay in all cases: glycan array binding signal (z-score within array); higher = stronger binding
# Settings in all cases: glycan notation: IUPAC condensed, linker removed
# [1] = target: Glc(a1-6)Glc(a1-6)Glc(a1-6)Glc
# In short: (§1)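 The binding signal is a Z-score computed within each array and averaged over linkers. Arrays of the same protein sequence at different concentrations or buffers were also averaged together. Data originate from 3228 arrays in the Consortium for Functional Glycomics database, kept only where the protein sequence was available.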
# [2] = target: GlcNAc(a1-4)Gal(b1-4)GlcNAc
# In short: as §1
# [3] = target: GlcNAc(a1-4)Gal(b1-4)GlcNAc(b1-3)Gal(b1-4)[Fuc(a1-3)]GlcNAc(b1-3)Gal(b1-4)[Fuc(a1-3)]GlcNAc
# In short: as §1
# [4] = target: GlcNAc(b1-2)Man(a1-3)[GlcNAc(b1-2)Man(a1-6)]Man(b1-4)GlcNAc(b1-4)GlcNAc
# In short: as §1
# [5] = target: GlcNAc(b1-2)[GlcNAc(b1-4)]Man(a1-3)[GlcNAc(b1-4)][GlcNAc(b1-2)[GlcNAc(b1-6)]Man(a1-6)]Man(b1-4)GlcNAc(b1-4)GlcNAc
# In short: as §1
# [6] = target: GlcNAc(b1-3)Gal(b1-4)GlcNAc
# In short: as §1
# [7] = target: GlcNAc(b1-3)Gal(b1-4)GlcNAc(b1-2)Man(a1-3)[GlcNAc(b1-3)Gal(b1-4)GlcNAc(b1-2)Man(a1-6)]Man(b1-4)GlcNAc(b1-4)GlcNAc
# In short: as §1
# [8] = target: GlcNAc(b1-3)Gal(b1-4)GlcNAc(b1-3)GalNAc
# In short: as §1
# [9] = target: GlcNAc(b1-3)Gal(b1-4)GlcNAc(b1-6)[GlcNAc(b1-3)]Gal(b1-4)GlcNAc
# In short: as §1
# [10] = target: GlcNAc(b1-4)GlcNAc(b1-4)GlcNAc(b1-4)GlcNAc(b1-4)GlcNAc(b1-4)GlcNAc
# In short: as §1
# [11] = target: GlcNAc6S(b1-3)Gal(b1-4)GlcNAc
# In short: as §1
# Man(a1-2)Man(a1-3)Man = target: Man(a1-2)Man(a1-3)Man
# In short: as §1
# [12] = target: Man(a1-3)[Man(a1-6)]Man(a1-6)[Man(a1-3)]Man(b1-4)GlcNAc(b1-4)GlcNAc
# In short: as §1
# [13] = target: Neu5Ac(a2-3)Gal(b1-3)GlcNAc(b1-2)Man
# In short: as §1
# [14] = target: Neu5Ac(a2-3)Gal(b1-3)GlcNAc(b1-2)Man(a1-3)[GlcNAc(b1-4)][Neu5Ac(a2-3)Gal(b1-3)GlcNAc(b1-2)Man(a1-6)]Man(b1-4)GlcNAc(b1-4)GlcNAc
# In short: as §1
# [15] = target: Neu5Ac(a2-3)Gal(b1-3)GlcNAc(b1-3)Gal(b1-3)GlcNAc
# In short: as §1
# [16] = target: Neu5Ac(a2-3)Gal(b1-3)[Fuc(a1-4)]GlcNAc(b1-3)Gal(b1-4)[Fuc(a1-3)]GlcNAc
# In short: as §1
# [17] = target: Neu5Ac(a2-3)Gal(b1-3)[Neu5Ac(a2-6)]GlcNAc(b1-3)[Fuc(a1-3)[Gal(b1-4)]GlcNAc(b1-6)]Gal(b1-4)Glc
# In short: as §1
# [18] = target: Neu5Ac(a2-3)Gal(b1-3)]Neu5Ac(a2-3)Gal(b1-4)]GlcNAc
# In short: as §1
# [19] = target: Neu5Ac(a2-3)Gal(b1-4)GlcNAc(b1-2)Man(a1-3)[GlcNAc(b1-4)][Neu5Ac(a2-3)Gal(b1-4)GlcNAc(b1-2)Man(a1-6)]Man(b1-4)GlcNAc(b1-4)GlcNAc
# In short: as §1
# [20] = target: Neu5Ac(a2-3)Gal(b1-4)GlcNAc(b1-2)[Neu5Ac(a2-3)Gal(b1-4)GlcNAc(b1-6)]Man(a1-6)[Neu5Ac(a2-3)Gal(b1-4)GlcNAc(b1-2)Man(a1-3)]Man(b1-4)GlcNAc(b1-4)GlcNAc
# In short: as §1
# [21] = target: Neu5Ac(a2-3)Gal(b1-4)GlcNAc(b1-6)[Neu5Ac(a2-3)Gal(b1-3)]GalNAc
# In short: as §1
# [22] = target: Neu5Ac(a2-3)Gal(b1-4)[Fuc(a1-3)]GlcNAc(b1-2)Man
# In short: as §1
# Neu5Ac(a2-3)GalNAc = target: Neu5Ac(a2-3)GalNAc
# In short: as §1
# [23] = target: Neu5Ac(a2-6)Gal(b1-4)GlcNAc(b1-2)Man(a1-3)[Man(a1-6)]Man(b1-4)GlcNAc(b1-4)GlcNAc
# In short: as §1
# [24] = target: Neu5Ac(a2-6)Gal(b1-4)GlcNAc(b1-2)Man(a1-6)[GlcNAc(b1-2)Man(a1-3)]Man(b1-4)GlcNAc(b1-4)GlcNAc
# In short: as §1
# [25] = target: Neu5Ac(a2-6)Gal(b1-4)GlcNAc(b1-3)Gal(b1-4)GlcNAc(b1-6)[Gal(b1-3)]GalNAc
# In short: as §1
# [26] = target: Neu5Ac(a2-6)Gal(b1-4)GlcNAc(b1-6)GalNAc
# In short: as §1
# [27] = target: Neu5Ac(a2-6)Gal(b1-4)GlcNAc(b1-6)[Gal(b1-3)]GalNAc
# In short: as §1
# Neu5Ac(a2-8)Neu5Ac = target: Neu5Ac(a2-8)Neu5Ac
# In short: as §1
# [28] = target: Neu5Ac(a2-8)Neu5Ac(a2-3)Gal(b1-3)GalNAc(b1-4)[Neu5Ac(a2-3)]Gal(b1-4)Glc
# In short: as §1
# [29] = target: Neu5Gc(a2-8)Neu5Gc(a2-6)Gal(b1-4)GlcNAc
# In short: as §1
binder,measurement,setting,value
GNL (Galanthus nivalis) (protein) MGHHHHHHHHYGTLENGHWLMVGMSIFSKDRTVELRMQDDGKLAIYYNDHCAWQSTAQQVNNAKGAVMQGDGNFCIYDKNGKATWHTNTAAPSGDSHTFVSVQDDGNLVLYKNNGATPIWSSKSNK,glycan array binding signal (z-score),[1],-0.121
same,glycan array binding signal (z-score),[2],-0.25
same,glycan array binding signal (z-score),[3],-0.175
same,glycan array binding signal (z-score),[4],8.74
same,glycan array binding signal (z-score),[5],-0.284
same,glycan array binding signal (z-score),[6],-0.226
same,glycan array binding signal (z-score),[7],0.679
same,glycan array binding signal (z-score),[8],-0.013
same,glycan array binding signal (z-score),[9],-0.255
same,glycan array binding signal (z-score),[10],-0.24
same,glycan array binding signal (z-score),[11],-0.28
same,glycan array binding signal (z-score),Man(a1-2)Man(a1-3)Man,-0.18
same,glycan array binding signal (z-score),[12],-0.2
same,glycan array binding signal (z-score),[13],-0.208
same,glycan array binding signal (z-score),[14],-0.228
same,glycan array binding signal (z-score),[15],-0.212
same,glycan array binding signal (z-score),[16],-0.191
same,glycan array binding signal (z-score),[17],-0.137
same,glycan array binding signal (z-score),[18],-0.172
same,glycan array binding signal (z-score),[19],-0.295
same,glycan array binding signal (z-score),[20],-0.159
same,glycan array binding signal (z-score),[21],-0.286
same,glycan array binding signal (z-score),[22],-0.295
same,glycan array binding signal (z-score),Neu5Ac(a2-3)GalNAc,-0.251
same,glycan array binding signal (z-score),[23],5.43
same,glycan array binding signal (z-score),[24],5.03
same,glycan array binding signal (z-score),[25],-0.216
same,glycan array binding signal (z-score),[26],-0.235
same,glycan array binding signal (z-score),[27],-0.133
same,glycan array binding signal (z-score),Neu5Ac(a2-8)Neu5Ac,-0.189
same,glycan array binding signal (z-score),[28],-0.285
same,glycan array binding signal (z-score),[29],-0.194
